Experimental data: PubChem BioAssay AID1251 (SRMLSC, 2008)
Screen size: about 200,000 compounds; about 720 (0.36%) were called active. Cut-off read from the data, not from the text of the source: active = inhibition above about 30%; inactive = the rest, inconclusive results apart. The full list was thinned out, with actives kept by preference.

assay: antivirals against arbovirus infection, primary screen, cell-based, full library, 10K replicate subset (AID 1251); details: arbovirus infection cell-based antiviral screen, at 10 µM, stronger effect = higher value

Row | SMILES | inhibition
1 | Cc1nc(Nc2ccc(S(=O)(=O)N3CCCC3)cc2)c2nnn(Cc3ccccc3)c2n1 | -12.5% (inactive)
2 | COCC(C)NCc1cc(Br)ccc1OC (stereo not given) | 5.99% (inactive)
3 | COc1ccccc1N1CCN(Cc2ccc(OC)c3ccccc23)CC1 | 31.9% (active)
4 | CCOC(=O)Cn1c(N)c(C(=O)OC)sc1=S | 0.02% (inactive)
5 | COc1ccccc1N1CCN(C(=O)c2cc(-c3ccc(Cl)c(Cl)c3)on2)CC1 | 2.74% (inactive)
6 | CCCCSc1[nH]c(=O)c(C(=O)OCC)cc1C#N | 39.8% (active)
7 | CCC(C)NCCOCCOc1ccc(Br)cc1C (stereo not given) | -28.9% (inactive)
8 | COc1ccc(N2C(=O)C(CC(=O)Nc3ccccc3)N(Cc3ccc(OC)c(OC)c3)C2=O)cc1 (stereo not given) | 0.98% (inactive)
9 | O=c1[nH]c(CN2CCOCC2)nc2scc(-c3ccccc3)c12 | 5.07% (inactive)
10 | O=C(C1=C[C@H](C2CC2)C[C@H](OCc2ccc(CO)cc2)O1)N1CCN(Cc2ccccc2)CC1 | 4.26% (inactive)
11 | CC(=O)c1cc(C#N)c(SCC(=O)C(C)(C)C)nc1C | -12.4% (inactive)
12 | COc1ccc(/C=N/NC(=O)C(C)N(c2ccc(OC)cc2)S(C)(=O)=O)cc1 (stereo not given) | -1.77% (inactive)
13 | O=C(O)/C=C/c1cn(Cc2ccccc2)nc1-c1cccs1 | 9.79% (inactive)
14 | CCOc1cc(NC(=S)NCCCN(C)C)c(OCC)cc1NC(=O)C1CC1 | 5.58% (inactive)
15 | COc1ccccc1N1CCN(C(=O)c2ccc(Cl)c(S(=O)(=O)N3CCCC3)c2)CC1 | 4.9% (inactive)
16 | CCOc1cc(CNCc2ccccn2)ccc1OCC(=O)NC(C)(C)C | -2.89% (inactive)
17 | Cc1ccc(C(=O)N/C(=C\c2ccco2)C(=O)N2CCSCC2)cc1C | 4.17% (inactive)
18 | CN(C)NC(=O)C(NC(=O)c1ccc(N)cc1)C12CC3CC(CC(C3)C1)C2 (stereo not given) | 5.7% (inactive)
19 | COc1cc(NC(=O)COc2ccccc2Cl)ccc1NC(=O)C(C)C | -3.4% (inactive)
20 | CCNC(=S)N1CCN(c2ncccn2)CC1 | -0.7% (inactive)
21 | CSc1ccccc1NC(=O)CN(C)CC(=O)Nc1ccc(Cl)cc1[N+](=O)[O-] | 9.71% (inactive)
22 | O=C(CN(CC1CCCO1)C(=O)CNS(=O)(=O)c1ccc(F)cc1)NCc1ccco1 (stereo not given) | 2.42% (inactive)
23 | CCOC(=O)c1ccccc1N1C(=O)C2Sc3[nH]c(=O)sc3C(/C=C/c3ccccc3)C2C1=O (stereo not given) | -0.3% (inactive)
24 | CCCn1c(N)c(C(=O)CSc2nc3ccccc3c(=O)n2-c2ccc(OC)cc2)c(=O)[nH]c1=O | 30.7% (active)
25 | CCOC(=O)C1=C(C)NC(=S)NC1c1cccs1 (stereo not given) | -5% (inactive)
